# Bioassay records deposited in PubChem BioAssay by The Scripps Research Institute Molecular Screening Center.
# FBW7 act: FBW7 E3 ligase activators, primary screen, biochemical, AlphaScreen, human | F-box/WD repeat-containing protein 7 (Homo sapiens), Q969H0 | AlphaScreen FBW7–phospho-cyclin E peptide binding, activator screen | normalized activity (activation), % at 26.1 µM | actives 0.13% (n = 650,000) | AID 1259310, 2017; in the data active = normalized activity above about 1.9%;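 also: purified mutant Fbw7 with reduced substrate affinity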
# GPR151 activ: activators of human GPR151, primary screen, cell-based, PathHunter beta-arrestin, luminescence; PathHunter beta-arrestin GPR151 cells; activation, % at 11.2 µM; AID 1508602, 2020; actives 1% (n = 650,000); G-protein coupled receptor 151 (Homo sapiens), Q8TDV0; in the data active = activation above about 4.9%;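 also: 0% = median of compound wells and 100% = cells with positive control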
# MITF inh: MITF inhibitors, primary screen, biochemical, AlphaScreen, human; AlphaScreen MITF homodimerization, bead proximity signal; inhibition, % at 2.6 µM; actives 0.91% (n = 650,000); in the data active = inhibition above about 50%;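 also: 0% = vehicle wells with protein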
# Target sequence (O75030 whole entry, looked up): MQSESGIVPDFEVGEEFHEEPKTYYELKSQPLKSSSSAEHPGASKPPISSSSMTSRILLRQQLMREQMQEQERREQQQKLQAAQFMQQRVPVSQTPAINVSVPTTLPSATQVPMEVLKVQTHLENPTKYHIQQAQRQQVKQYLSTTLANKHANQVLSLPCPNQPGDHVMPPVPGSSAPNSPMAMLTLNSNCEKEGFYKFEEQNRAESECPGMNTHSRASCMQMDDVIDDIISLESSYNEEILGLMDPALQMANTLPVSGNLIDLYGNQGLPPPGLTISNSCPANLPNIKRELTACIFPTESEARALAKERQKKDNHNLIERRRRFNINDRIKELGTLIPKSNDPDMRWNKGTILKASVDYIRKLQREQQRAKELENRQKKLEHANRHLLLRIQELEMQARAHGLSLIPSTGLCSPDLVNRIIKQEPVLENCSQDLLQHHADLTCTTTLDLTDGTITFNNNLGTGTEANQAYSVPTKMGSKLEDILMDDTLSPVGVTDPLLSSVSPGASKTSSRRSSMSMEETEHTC
# TEAD-YAP block: TEAD-YAP interaction inhibition, primary screen, TEAD-YAP interaction inhibitor project, luminescence, HEK-TIYL cells | TEAD-Gal4/YAP UAS-luciferase luminescence | inhibition, % at 9.12 µM | actives 1.4% (n = 640,000); in the data active = inhibition above about 32%;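 also: 0% = median of test compound wells and 100% = reference inhibitor wells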
# Active calls of the source: *; . = not tested or not shown. Hits are enriched below; roughly 3.4% of the tested compounds scored in any of these assays.
SMILES,FBW7 act,GPR151 activ,MITF inh,TEAD-YAP block
C#CCN1C(=O)C(O)(CC(=O)c2ccccc2O)c2ccccc21 (configuration not stated),0,0,0,-1
COc1ccc(OC)c(S(=O)(=O)Nc2ccc(C(=O)O)cc2)c1,0,0,0,2
O=C(CCc1ccccc1)Nc1cc([N+](=O)[O-])ccc1F,-1,0,17,61*
O=C(NC1CCCCCC1)NC1(C(F)(F)F)Oc2ccc(Cl)cc2O1 (configuration not stated),1,0,6,-11
CCOC(=O)c1c(NC(=O)c2ccc(Br)o2)sc2c1CC(C)CC2 (configuration not stated),0,-1,-3,-1
CCOC(=O)C(C(C)=O)C(NC(=O)c1cccnc1)(C(F)(F)F)C(F)(F)F (configuration not stated),1,0,7,-2
Oc1cc2c(cc1O)C1c3ccc(O)c(O)c3OCC1(O)C2 (configuration not stated),0,-2,116*,21
COc1cc(C2Nc3ccc(C(=O)c4ccccc4)cc3NC3=C2C(=O)CC(C)(C)C3)ccc1O (configuration not stated),0,0,-1,41*
Cc1ccc(-c2csc(-c3cc4c(ccc5ccccc54)oc3=O)n2)cc1,0,1,-4,2
COc1ccc(C(=O)N/N=C(\C)CC(=O)NCc2ccco2)cc1,1,-1,24,-52
CCn1nc(CCC(=O)O)c2ccccc2c1=O,0,-1,-9,2
Cc1cccc2ccc(/C=C/c3ccc(N(C)C)cc3)[n+](C)c12,-1,1,27,93*
CN(C)CCNC(=O)Nc1ccccc1,0,1,-12,-4
Cc1nc(C)n(-c2ccc(Nc3ncc4ccc(-c5cnn(C)c5)nc4n3)cc2)n1,0,0,2,72*
O=C(/C=C/Nc1ccccc1F)c1ccccc1,0,-5,12,61*
CCN(c1cccc(C)c1)S(=O)(=O)c1ccc2c(c1)oc(=O)n2C,0,0,4,44*
Cc1cccc(C)c1NC(=O)C1CC(=O)N(c2ccc(F)cc2)C1 (configuration not stated),0,0,11,1
O=C(O)C1C2CC=CC2c2cc(Oc3ccccc3)cc3c2N1CC1CC=CC31 (configuration not stated),2.3*,0,0,-2
CSC1=C(C#N)C(c2ccccc2C)C2=C(CCCC2=O)N1 (configuration not stated),0,3,-8,39*
CC(=O)c1cccc(Nc2c3c(nc4ccccc24)CCC3)c1,0,0,-4,56*
COc1ccc(/C=C/C(=O)Nc2ccccc2C(=O)O)cc1OC,0,-11,1,84*
N#CC1=C(SCC(=O)Nc2ccc(Br)cc2)NC(=O)CC1c1ccc(O)cc1 (configuration not stated),0,0,14,39*
COc1ccc(Br)cc1C1CC(=O)NC2=C1C(=O)CCC2 (configuration not stated),-1,-1,10,47*
COc1ccc(NS(=O)(=O)c2cccc(C#N)c2)cc1S(N)(=O)=O,0,0,9,4
CC(=O)Nc1ccc(NC(=O)c2csc(-c3ccc(C(=O)NC4CC4)cc3)n2)cc1,0,0,7,1
SMILES,FBW7 act,GPR151 activ,MITF inh,TEAD-YAP block
CC(=O)c1c(C)oc2ccc(N(C(=O)c3ccccc3Cl)S(=O)(=O)c3ccc(Cl)cc3)cc12,0,0,7,2
CN(CCCn1c(=S)[nH]c2cc3c(cc2c1=O)OCO3)Cc1ccccc1,0,0,15,6
COc1ccccc1Cc1noc(-c2ccc(I)cc2)n1,0,-1,-26,-9
CN(C1=C(N2CCOCC2)C(=O)c2ccccc2C1=O)c1ccccc1,-1,1,51*,14
CCc1ccc(S(=O)(=O)Nc2cccc(N3CCCS3(=O)=O)c2)cc1,0,1,15,33*
CCOC(=O)C1CCN(c2nc(-c3ccc(Br)cc3)nc3ccccc23)CC1,0,1,0,7
CC(=O)c1cccc(NC(=O)CCl)c1,0,1,-4,99*
COc1ccc2c(c1)CC(c1nc3cc(-c4ccncc4)ccc3c(=O)[nH]1)CO2 (configuration not stated),0,1,19,-2
Cc1cnc(C)c(-c2ccc3c(c2)CC(CNC(=O)CSc2ccccn2)O3)n1 (configuration not stated),1,-1,23,-2
Cc1ccc(-c2ncn(-c3ccc(Nc4ncc(F)c(-c5cnn(C)c5)n4)cc3)n2)cn1,0,-2,11,46*
CC(C)C(=O)Nc1ccc(NC(=O)c2ccccc2)cc1,0,0,2,-44
C=C(C)C(=O)OC[C@@H]1CN2[C@@H](CC[C@@H](C)[C@@H]2c2ccc(Br)cc2)C(=O)O1,0,-1,23,.
NC(=O)c1c(NC(=O)CCl)sc2c1CCC2,0,0,5,61*
COc1cc2c(cc1OC)C(COc1ccc(F)cc1)N(C(=O)C(C)Oc1ccccc1)CC2 (configuration not stated),0,0,-7,-8
CCC1=Nc2cc(C(=O)NCC(OC)OC)ccc2Sc2ccccc21,0,0,5,36*
O=C(N1CCN(c2ccccn2)CC1)N1c2ccccc2Sc2ccccc21,1,-1,0,51*
O=C(N/N=C/c1ccc(O)c(O)c1)c1cccc(N/N=C/c2ccc(O)c(O)c2)c1,0,-2,105*,-27
Cc1nnc2sc(-c3ccc(NC(=O)C(C)(C)C)cc3)nn12,0,-1,1,40*
CCn1cc(-c2ccc3cnc(Nc4ccc(-n5cnc(N6CCOCC6)n5)cc4)nc3c2Cl)cn1,0,0,12,0
O=[N+]([O-])c1ccc(S(=O)(=O)Nc2cccc3cc4ccccc4nc23)cc1,0,-1,24,80*
CCOC(=O)c1cn2nc(N3CCCCC3)ccc2n1,0,-6,-1,43*
C/C(=N/N1CCN(C)CC1)c1c(C(F)(F)F)[nH]n(-c2nc3ccccc3s2)c1=O,0,-8,8,49*
Cn1cnnc1-c1ccc(Nc2ncc(F)c(-c3cc(F)cc(N4CCOCC4)c3)n2)cc1,0,4,19,72*
COc1ccc(C(=O)Nc2ccc(C(=O)O)cc2)cc1Cl,0,-1,-3,-8
CCOC(=O)/C(=C/c1ccc(Br)cc1)c1nnc(N)s1,0,2,14,40*
CC(Sc1nnc(-c2ccncc2)o1)C(N)=O (configuration not stated),0,-1,5,1
C/C(=N\NC(N)=S)c1ccc([N+](=O)[O-])cc1,0,0,-3,36*
O=C(Cn1ccc(C(F)(F)F)n1)N/N=C/c1ccc(O)c(O)c1O,-1,0,65*,0
Cc1ccc(-c2nc(CSCC(=O)N3CCN(C(=O)c4ccco4)CC3)c(C)o2)cc1,0,0,1,-9
